Bioassay records: PubChem BioAssay, National Center for Advancing Translational Sciences (NCATS)
IL-1B inflam inh: qHTS for Inhibitors of Inflammasome Signaling: IL-1-beta AlphaLISA Primary Screen; actives 4.7% (n = 360,000); THP-1 LPS/ATP IL-1B secretion, AlphaLISA, 16 h; active compounds read low; activity change, % at 57.5 µM; in the data active = activity change below about -50%; inconclusive = mostly about -30% to -49%; also: % is scaled to controls: 0 for no effect and ±100 for the full control effect
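Secreted IL-1B measured by AlphaLISA bead assay after 16 h compound exposure of THP-1 cells; compounds (final up to 57.5 uM) added 1 h before LPS (250 ng/mL) and ATP (1.25 mM) stimulation; lower signal means less secretion.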
D3 ag: qHTS of D3 Dopamine Receptor Agonist: qHTS | actives 0.58% (n = 410,000) | max activation, % | D3R DiscoveRx beta-arrestin cells, luminescence, 90 min; in the data active = max activation above about 30%; also: 0% is about no effect
Target sequence (P35462 whole entry, looked up): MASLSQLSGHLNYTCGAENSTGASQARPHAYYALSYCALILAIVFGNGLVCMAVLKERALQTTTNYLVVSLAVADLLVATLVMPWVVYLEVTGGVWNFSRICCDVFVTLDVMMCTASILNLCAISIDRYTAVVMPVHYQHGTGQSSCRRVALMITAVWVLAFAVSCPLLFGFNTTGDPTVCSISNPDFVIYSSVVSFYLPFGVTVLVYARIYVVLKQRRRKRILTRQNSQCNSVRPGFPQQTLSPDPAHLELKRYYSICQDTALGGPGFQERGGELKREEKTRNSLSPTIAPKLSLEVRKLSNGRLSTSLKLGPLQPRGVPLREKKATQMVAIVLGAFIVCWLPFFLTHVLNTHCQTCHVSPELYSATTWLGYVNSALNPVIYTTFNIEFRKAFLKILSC
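Agonist mode: compounds and dopamine controls were applied to plated cells for 90 min at 37 degrees C after an overnight attachment at 1500 cells/well. Luminescent read-out followed 30 - 60 minutes at room temperature with DiscoveRx detection reagent.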
DRD3 antagonist: qHTS of D3 Dopamine Receptor Antagonist: qHTS. actives 2.5% (n = 360,000). D(3) dopamine receptor (Homo sapiens), P35462. max response, negative = inhibition, %. D3R cells, DiscoveRx beta-arrestin luminescence, antagonist mode; active compounds read low. AID 652054, 2013; in the data active = max response below about -50%; inconclusive = no clear call, values can overlap the other calls; also: % is scaled to controls: 0 for no effect and ±100 for the full control effect
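Cells expressing the human receptor were seeded at 1500 cells/well, incubated overnight at 37 degrees C in 5% CO2, then exposed to library compounds with dopamine controls for 90 minutes at 37 degrees C before luminescent detection.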
DT40 TDP1 no CPT: qHTS for Inhibitors of human tyrosyl-DNA phosphodiesterase 1 (TDP1): qHTS in cells in absence of CPT; DT40 Tdp1-/- hTDP1 cells, no CPT, ATP luminescence, 48 h; Potency, µM (highest dose often 46.2 µM), for the others: at the top dose activity change, negative = growth inhibition, actives largely listed as inhibitors; actives 15% (n = 420,000); AID 686978, 2013; also: potency is read from the fitted curve at half-maximal effect; % is scaled to controls: 0 for no effect and ±100 for the full control effect; nearly all actives have a fitted effect of over 55% in size
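Growth kinetics read by CellTiter-Glo luminescence after ≥48 hr at 37 °C. Cells: DT40 Tdp1-/- stably carrying human TDP1, 400 per well, compound exposure in the absence of CPT (DMSO vehicle).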
ClpP mod: qHTS Assay for Activators of ClpP | ATP-dependent Clp protease proteolytic subunit (Bacillus subtilis (strain 168)), P80244 | purified B. subtilis ClpP, FRET peptide cleavage, 20 min | Potency, µM (series often up to 57.5 µM), for inactives: at the highest dose activity change, negative = active | actives 1.9% (n = 340,000) | AID 651965, 2013; active = well fitted falling curve with a large enough effect; inconclusive = small, poorly fitted or top-dose-only effect; inactive = no such curve, though single readings can be large or run the other way; also: potency is read from the fitted curve at half-maximal effect; the source files actives as falling curves though it sought activators and does not explain the sign; nearly all actives have a fitted effect of over 65% in size
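ClpP 10 microg/mL final, pH 8 Tris/KCl buffer with BSA, glycerol, Tween-20; compound pinned in; FRET-FV substrate; RT 20 min; Ex320/Em430; ΔFRET vs ADEP 5.8 microM, DMSO, no enzyme.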
TDP1 cell CPT: qHTS for Inhibitors of human tyrosyl-DNA phosphodiesterase 1 (TDP1): qHTS in cells in presence of CPT. chicken DT40 Tdp1-/-;hTDP1 cells + 20 nM CPT, ATP luminescence, 48 h. Potency, µM (series often up to 46.2 µM), inactives show at the top dose activity change, negative = growth inhibition, actives largely listed as inhibitors. actives 12% (n = 420,000); also: potency is read from the fitted curve at half-maximal effect; % is scaled to controls: 0 for no effect and ±100 for the full control effect; nearly all actives have a fitted effect of over 55% in size
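Chicken DT40 Tdp1-/- cells complemented with human TDP1, 400 cells/well, exposed to compounds plus 20 nM camptothecin for at least 48 h at 37 C; viability read as ATP content by CellTiter-Glo luminescence.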
* hit, by the source's call; i = inactive; ? = inconclusive; . = no result given. A selection: hits, their analogues and other compounds. The true share with any hit is near 21%. Unless noted, calls follow the shape of the dose curve; as a rule, active = well fitted inhibition curve with a large enough effect; inconclusive = small, poorly fitted or top-dose-only effect; inactive = flat fitted curve, though single readings scatter.

SMILES	IL-1B inflam inh	D3 ag	DRD3 antagonist	DT40 TDP1 no CPT	ClpP mod	TDP1 cell CPT
O=C(Nc1ccc(Cl)c(S(=O)(=O)N2CCOCC2)c1)[C@@H]1CCCN1C(=O)c1cccs1	10	6	-17	-8%	-4%	-3%
CCOC(=O)C(Cc1ccccc1)NC(=O)CCc1c(C)nc2ncnn2c1C (stereo not drawn)	-5	-1	9	-16%	1%	?
CCc1ccc(OCC(=O)N/N=C/c2cc([N+](=O)[O-])ccc2N2CCCCCC2)cc1	-16	0	-16	?	1%	?
Cc1nc(Cl)c(C(=O)NC(=O)NCc2ccccc2)c(C)c1Cl	39	6	12	-29%	-2%	2%
CC(C)(C)N1C(=O)[C@H]2[C@@H](c3ccc(Br)cc3)N3C(=O)N(c4cccc(F)c4)C(=O)[C@@]3(Cc3ccccc3)[C@H]2C1=O	-5	24	7	?	-1%	?
Cn1c(C(=O)NCCCN2CCCCCC2)cc2c(=O)n(C)c3ccccc3c21	-29	-8	-7	?	4%	18µM*
CCc1cccc(C)c1Nc1c(-c2ccc(SC)cc2)nc2sccn12	.	7	.	23µM*	-4%	?
CCc1cc(=O)oc2c(C)c(OCC(=O)N3CCCc4ccccc43)ccc12	-20	0	11	?	?	18µM*
Cc1ccc(NC(=O)C(CC(C)C)NS(=O)(=O)c2ccc3c(c2)oc(=O)n3C)c(C)c1 (stereo not drawn)	.	-10	.	-11%	-2%	17%
Cc1cc(=O)n2nc(N3CCC(C(=O)Nc4c(C)cccc4C)CC3)sc2n1	.	5	.	-15%	0%	1%
O=[N+]([O-])c1ccc(N/N=C/c2cn(Cc3ccc(F)cc3)c3ccccc23)nc1	46	-2	-54*	?	-1%	?
CCN(CC)c1ccc(/C=C/c2ccccn2)cc1	.	.	.	0.28µM*	2%	0.18µM*
COc1cc2c(cc1NC(=O)COc1ccc(Br)cc1C)oc1ccccc12	.	-19	.	-4%	-8%	-5%
O=C(Nc1ccccc1)N1CCCC(CNS(=O)(=O)Cc2ccccc2)C1 (stereo not drawn)	6	4	0	4%	.	4%
CCNc1nc2c(c(=O)[nH]c(=O)n2C)n1CCCc1ccccc1	7	-9	20	-30%	-5%	2%
COc1ccc(CCNC(=O)C2CCCN(c3nc4c(C)cc(C)cc4s3)C2)cc1OC (stereo not drawn)	.	10	.	13µM*	4%	21µM*
O=C(N/N=C/c1cc([N+](=O)[O-])ccc1O)C1CC1	72	-27	-86*	18µM*	2%	?
COc1ccc(-c2cc(C(F)F)n3ncc(C(=O)Nc4c(C)n(C)n(-c5ccccc5)c4=O)c3n2)cc1	1	12	-8	12µM*	.	?
NC(=O)CSc1nc(C2CC2)nc2sc3c(c12)CCCC3	27	0	7	-8%	-1%	-24%
O=S1(=O)N=C2CCCCCN2C(c2ccc(Br)cc2)N1 (stereo not drawn)	3	0	-5	3%	.	2%
Cc1nnc(N2CCN(C(=O)Nc3cc(F)ccc3F)CC2)c2nn(-c3ccc(Cl)cc3)c(C)c12	.	-13	.	21µM*	-2%	21µM*
COc1cccc2c(=O)c(C(=O)NCCc3ccccc3)c[nH]c12	3	-7	7	?	4%	8%
CCC(C)C(=O)N1c2ccccc2C(=C2SC(C(=O)OC)=C(C(=O)OC)S2)C(=S)C1(C)C (stereo not drawn)	-59*	-11	?	13µM*	-1%	11µM*
CC1(C)[C@H]2CC[C@]1(C)[C@H](O)C2	.	-8	.	-8%	.	10%
